One test relates to HACAT. The test can be described thus: qHTS assay to identify novel small-molecules to repurpose for Merkel cell carcinoma treatment (AID 1296009). Also: nearly all actives have a fitted effect of over 60% in size. To be noted: MCC and control cell lines, CellTiter-Glo viability, 72 h; series mostly up to 44.8 µM. In short, it runs like this: (§1)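 CellTiter-Glo luminescence after 72 hr compound exposure at 37 degree celsius gave cell viability. Libraries NPC and MIPE were run as 8- and 11-point dose responses; RLUs normalized to DMSO (negative) and no-cell (cytotoxicity) controls.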
A general note: In qHTS, concentration-response curves come from the screen itself.

The next test has as its system MCC-13. Described as above. As to conditions: MCC and control cell lines, CellTiter-Glo viability, 72 h; series mostly up to 46 µM. Put shortly:
as §1
(In general: Cellular ATP, detected with luciferase, serves as a proxy for viable cell number.)

A further test deals with MKL-1. The test is described as above. To be noted: MCC and control cell lines, CellTiter-Glo viability, 72 h; series mostly up to 46 µM. In short, it runs like this:
as §1

A further test concerns MKL-2. Described as above. As to conditions: MCC and control cell lines, CellTiter-Glo viability, 72 h; series mostly up to 46 µM. Put shortly: as §1
The subject of another test is NIH3T3. The test is described as above. As to conditions: MCC and control cell lines, CellTiter-Glo viability, 72 h; series mostly up to 44.8 µM. In short, it runs like this:
as §1

The next test has as its system UISO. The test is described as above. To be noted: MCC and control cell lines, CellTiter-Glo viability, 72 h; series mostly up to 46 µM. Put shortly: as §1
For a further test, the system named is C33A. Nature of the test: Primary qHTS to identify gynecologic anti-cancer compounds using libraries of approved drugs and bioactive compounds (AID 1345084). Also: nearly all actives have a fitted effect of over 55% in size. As to conditions: Gynecologic cancer cell panel viability, ATPlite luminescence, 48 h; series mostly up to 57.5 µM. Put shortly: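 Five-point cytotoxicity, 48 h drug exposure at 37 C, 5% CO2, on cells seeded 16 h beforehand. ATP content read by ATPlite luminescence.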

The test system of a further test is MCC-26. The test can be described thus: qHTS assay to identify novel small-molecules to repurpose for Merkel cell carcinoma treatment (AID 1296009). Also: nearly all actives have a fitted effect of over 60% in size. As to conditions: MCC and control cell lines, CellTiter-Glo viability, 72 h; series mostly up to 46 µM. In short, it runs like this: as §1
A further test deals with WaGa. Described as above. To be noted: MCC and control cell lines, CellTiter-Glo viability, 72 h; series mostly up to 46 µM. Put shortly:
as §1

Each structure is given as a SMILES string. “And” between values parts separate entries of the source, which are not always exact repeats. Equal values may be shown once. Results filed as inconclusive are left out. Where a structure was tested more than once in an assay, its records may differ in their call. The source made the active and inactive calls. Calls follow the shape of the dose curve; as a rule, active = well fitted curve in the direction sought with a large enough effect; inconclusive = small, poorly fitted or top-dose-only effect, or another doubt; inactive = no such curve, though single readings can be large; an effect the other way counts as inactive or inconclusive.
Potency is read from the fitted curve at half-maximal effect.

Take `CC(C)C(=O)Nc1ccc([N+](=O)[O-])c(C(F)(F)F)c1`: the call in the test with HACAT and with NIH3T3 was inactive. Besides, the Potency result with MCC-13, in the test on MKL-1, in the test on MKL-2, in the test on UISO and in the test on C33A was “inactive” in each case.

Regarding `CN(Cc1cnc2nc(N)nc(N)c2n1)c1ccc(C(=O)N[C@@H](CCC(=O)O)C(=O)O)cc1`, the Potency entry in the test with MCC-26 and in the test on MKL-2 was “inactive” in each case. The Potency in the test with MKL-1 was 10.5 µM (active).

`CC[C@@]1(O)C(=O)OCc2c1cc1n(c2=O)Cc2cc3c(CN(C)C)c(O)ccc3nc2-1`: the Potency was 94.4 nM (active) and 132 nM (active) in the test on MCC-13; 94.4 nM (active) and 418 nM (active) in the test on MCC-26; 21.1 nM (active) and 93.5 nM (active) in the test on MKL-1; 4.2 nM (active) and 13.2 nM (active) with MKL-2; 237 nM (active) and 46.9 nM (active) in the test with UISO; 3.8 nM (active) and 26.4 nM (active) with WaGa. In the test on C33A, the Potency is 2.51 µM (active) and 7.08 µM (active).

In the case of `CS(=O)(=O)CCNCc1ccc(-c2ccc3ncnc(Nc4ccc(OCc5cccc(F)c5)c(Cl)c4)c3c2)o1`, the Potency entry in the test with MCC-13, in the test with MCC-26, with MKL-1, with UISO and with C33A was “inactive” throughout. Also, the Potency in the test with MKL-2 was 11.9 µM (active); in the test with WaGa, “inactive and 16.8 µM (active)”.

Consider `Cc1cn([C@H]2C[C@H](N=[N+]=[N-])[C@@H](CO)O2)c(=O)[nH]c1=O`, for which the Potency result in the test with C33A was “inactive”.

Regarding `O=c1c(O)c(-c2ccc(O)c(O)c2)oc2cc(O)cc(O)c12`, the Potency result in the test with MCC-13, in the test with MKL-1, in the test on MKL-2, in the test on UISO, in the test with WaGa and in the test on C33A was “inactive” each time.

In the case of `O=c1[nH]cc(F)c(=O)[nH]1`, the Potency result in the test on MCC-13, in the test with MCC-26, in the test with MKL-1 and with MKL-2 was “inactive” throughout. Also, in the test with WaGa, the Potency was 10.5 µM (active).

As for `O=C1c2c(O)ccc(O)c2C(=O)c2c(NCCNCCO)ccc(NCCNCCO)c21`, the Potency in the test on MCC-13 is 935 nM (active) and 750 nM (active); with MKL-1, 105 nM (active) and 6 nM (active); in the test on MKL-2, 0.006 µM (active); with UISO, 526 nM (active) and 668 nM (active); with WaGa it was 74.3 nM (active) and 4.7 nM (active); in the test on C33A, 2.51 µM (active).

In the case of `COc1cc2nc(N(C)CCCNC(=O)C3CCCO3)nc(N)c2cc1OC` (centres undefined), the Potency result with MCC-13, with MCC-26, in the test with MKL-1, in the test with MKL-2, in the test with UISO and in the test with WaGa was “inactive” each time. The Potency result in the test with C33A was “inactive”. In addition, in the test on NIH3T3, the molecule was classed as inactive.

In the case of `COc1ccccc1N1CCN(CC(O)COc2cccc3ccccc23)CC1` (centres undefined), the Potency entry in the test with MCC-13, in the test with MKL-1, in the test with MKL-2, in the test with UISO and in the test on WaGa was “inactive” throughout. Besides, the Potency in the test with C33A is 8.91 µM (active).

In the case of `CS(=O)(=O)Nc1ccc([N+](=O)[O-])cc1Oc1ccccc1`, the Potency entry in the test on MCC-13, in the test with MCC-26, in the test with MKL-1, in the test on UISO, in the test on WaGa and in the test with C33A was “inactive” in each case. Also, in the test with MKL-2, the Potency result is “inactive and 14.8 µM (active)”.

For `Cn1c(=O)c2[nH]cnc2n(C)c1=O`, in the test on C33A, the Potency entry was “inactive”.

In the case of `COc1cc2c(c(OC)c1OC)-c1ccc(OC)c(=O)cc1[C@@H](NC(C)=O)CC2`, the Potency in the test with MCC-13 was 11.8 nM (active). Also, the Potency entry with MCC-26, in the test with MKL-2, in the test with UISO and in the test on WaGa was “inactive” throughout.

In the case of `CNCCCC12CCC(c3ccccc31)c1ccccc12`, the Potency entry in the test on MCC-13 and in the test on MCC-26 was “inactive” each time. The Potency was 23.5 µM (active) in the test on MKL-2; 29.9 µM (active) and inactive with WaGa.

For `NC(=O)NO`, the Potency entry in the test on MCC-13 is “inactive and 2.96 µM (active)”; in the test on MCC-26, “inactive and 10.5 µM (active)”; in the test with MKL-2, “inactive and 372 nM (active)”; with UISO, “inactive and 4.69 µM (active)”. Besides, the Potency result with MKL-1, in the test on WaGa and in the test on C33A was “inactive” each time.

`C[C@@H]1CC(=O)NN=C1c1ccc(NN=C(C#N)C#N)cc1`: the Potency entry in the test on MCC-13, in the test with MKL-1 and in the test with C33A was “inactive” in each case. Also, the Potency is 8.41 µM (active) and 7.5 µM (active) in the test on MKL-2; 21.1 µM (active) in the test with UISO; 23.7 µM (active) and inactive in the test on WaGa.

Take `CC(COc1ccccc1)N(CCCl)Cc1ccccc1` (centres undefined): the Potency entry with C33A was “inactive”.

`Clc1ccccc1C(c1ccccc1)(c1ccccc1)n1ccnc1`: the Potency entry with MCC-13, with MKL-1, with MKL-2 and in the test on UISO was “inactive” in each case. The Potency in the test with WaGa is 23.7 µM (active) and inactive.

As for `CC12CC3CC(C)(C1)CC(N)(C3)C2`, the Potency result in the test with MCC-13, in the test with MKL-1, in the test with MKL-2, in the test on UISO and with C33A was “inactive” throughout. For the same molecule, the Potency in the test with WaGa was 3.72 µM (active) and inactive.

With `CN(C)c1nc(N(C)C)nc(N(C)C)n1`, the Potency result with MCC-13, in the test on MKL-1, with MKL-2, in the test on UISO, in the test with WaGa and with C33A was “inactive” throughout.

For `Nc1nc2c(ncn2COC(CO)CO)c(=O)[nH]1`, the Potency entry in the test with MCC-13 is “inactive and 20.9 µM (active)”; with MKL-2, “inactive and 7.43 µM (active)”; with UISO, “inactive and 18.7 µM (active)”. In addition, the Potency result with MCC-26, in the test on MKL-1, in the test with WaGa and in the test with C33A was “inactive” in each case.

Regarding `O=C(C1CCCCC1)N1CC(=O)N2CCc3ccccc3C2C1` (centres undefined), the Potency result in the test on C33A was “inactive”.

Turning to `CC#C[C@]1(O)CC[C@H]2[C@@H]3CCC4=CC(=O)CCC4=C3[C@@H](c3ccc(N(C)C)cc3)C[C@@]21C`, the Potency result in the test on MCC-13, in the test with MCC-26 and with C33A was “inactive” in each case. Besides, the Potency result with MKL-1 was “inactive and 105 nM (active)”; with MKL-2 it was 21.1 µM (active) and 93.5 nM (active); in the test on UISO it was 2.96 µM (active).

Take `O=C(Nc1ccc([N+](=O)[O-])cc1Cl)c1cc(Cl)ccc1O`: the results for the Potency with UISO, in the test with WaGa and in the test with C33A were 3.26 µM (active), 4.61 µM (active) and 2.51 µM (active), respectively.

Take `OCCN1CCN(CCCN2c3ccccc3Sc3ccc(C(F)(F)F)cc32)CC1`: the Potency entry in the test on MCC-13, in the test on UISO and with C33A was “inactive” throughout. Moreover, the Potency was 21.1 µM (active) with MKL-1; 20.9 µM (active) and 21.1 µM (active) with MKL-2; 20.9 µM (active) in the test with WaGa.

Regarding `CCC1(c2ccccc2)C(=O)NCNC1=O`, in the test with C33A, the Potency result was “inactive”.

With `CN1CCN(C2=Nc3cc(Cl)ccc3Nc3ccccc32)CC1`, the Potency result with MCC-13, with MCC-26, in the test on MKL-1, in the test with MKL-2, in the test with UISO and with WaGa was “inactive” throughout. Also, the Potency result with C33A is “inactive”. Moreover, in the test on NIH3T3, the molecule was classed as inactive.

On to `Cc1cn([C@H]2C=C[C@@H](CO)O2)c(=O)[nH]c1=O`, for which the Potency result in the test with MCC-13, in the test on MKL-1, in the test with MKL-2, in the test on UISO, in the test on WaGa and in the test with C33A was “inactive” throughout.

`CC(C)NCC(O)c1ccc(O)c(O)c1` (centres undefined): the Potency result with MCC-13, with MCC-26 and with C33A was “inactive” in each case. The Potency is 8.41 µM (active) in the test on MKL-1; 7.43 µM (active) and 18.8 µM (active) in the test on MKL-2; 3.32 µM (active) and 18.8 µM (active) in the test with WaGa.

Regarding `COC(=O)Nc1nc2ccc(C(=O)c3cccs3)cc2[nH]1`, the Potency was 148 nM (active) and 266 nM (active) in the test on MCC-13; 0.0235 µM (active) in the test with UISO; 1 µM (active) in the test with C33A.

As to `O=C(c1ccc(F)cc1)C1CCN(CCn2c(=O)[nH]c3ccccc3c2=O)CC1`, the Potency result in the test on MCC-13, with MCC-26, in the test with MKL-1, in the test on MKL-2, in the test on UISO and with WaGa was “inactive” each time. Also, the Potency entry with C33A was “inactive”. For the same molecule, the outcome in the test with NIH3T3 was inactive.

For the molecule `COc1cc2nc(N3CCN(C(=O)c4ccco4)CC3)nc(N)c2cc1OC`, the Potency result in the test on MCC-13, with MCC-26 and with C33A was “inactive” each time. Also, the figures for the Potency in the test with MKL-1, in the test with MKL-2 and in the test on WaGa were 29.6 µM (active), 16.6 µM (active) and 20.9 µM (active), respectively.

Consider `CN1C(C(=O)Nc2ccccn2)=C(O)c2ccccc2S1(=O)=O`, for which the Potency result in the test on MCC-13, with MKL-2, with UISO and with C33A was “inactive” in each case. In addition, the Potency result with MKL-1 is “inactive and 10.5 µM (active)”; in the test with WaGa it was “inactive and 16.6 µM (active)”.

For the molecule `Cn1c(=O)c2c(ncn2C)n(C)c1=O`, the Potency result in the test on MCC-13, with MCC-26, in the test on MKL-1, in the test with MKL-2, in the test with UISO and with WaGa was “inactive” throughout. Further, the Potency result in the test with C33A is “inactive”.

With `CCOC(=O)c1ncn2c1CN(C)C(=O)c1cc(F)ccc1-2`, the Potency entry in the test on C33A is “inactive”.

These data come from PubChem BioAssay (NCATS).
